# In PubChem BioAssay AID485346 (Sanford-Burnham Center for Chemical Genomics, 2010):
# The campaign covered roughly 330,000 compounds. About 10,000 (3%) were called active.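 Rule for the calls: active = inhibition of at least 50% at 8 µM in the primary screen; inactive = the rest.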 Many of the other results were omitted from the sample, so actives are more common in it than they were.
# Target: Protein Mdm4 (Homo sapiens) + E3 ubiquitin-protein ligase Mdm2 (Homo sapiens) (UniProt O15151+Q00987)
# Assay: inhibitors of human Mdm2-MdmX association, primary screen, cell-based, luminescence, split luciferase, SaOS-2, uHTS (AID 485346)
# Conditions: SaOS-2 split-luciferase Mdm2/MdmX complementation, at 8 µM, hits give high values
# Chain of Protein Mdm4 (Homo sapiens) + E3 ubiquitin-protein ligase Mdm2 (Homo sapiens) (O15151 whole entry, looked up): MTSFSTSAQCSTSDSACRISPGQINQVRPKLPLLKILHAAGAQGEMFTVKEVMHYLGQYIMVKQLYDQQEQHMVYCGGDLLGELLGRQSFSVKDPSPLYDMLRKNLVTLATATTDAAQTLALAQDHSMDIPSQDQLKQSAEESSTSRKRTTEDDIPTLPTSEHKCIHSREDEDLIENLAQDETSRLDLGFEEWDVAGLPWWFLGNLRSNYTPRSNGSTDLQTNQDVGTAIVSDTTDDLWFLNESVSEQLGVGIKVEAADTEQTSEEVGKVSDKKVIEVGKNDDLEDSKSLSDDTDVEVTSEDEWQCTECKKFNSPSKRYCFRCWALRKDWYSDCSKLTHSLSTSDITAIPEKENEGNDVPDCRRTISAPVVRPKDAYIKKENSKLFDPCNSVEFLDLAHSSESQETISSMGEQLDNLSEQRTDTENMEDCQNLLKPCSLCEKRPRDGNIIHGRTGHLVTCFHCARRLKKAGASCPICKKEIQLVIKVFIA
# Chain of Protein Mdm4 (Homo sapiens) + E3 ubiquitin-protein ligase Mdm2 (Homo sapiens) (Q00987 whole entry, looked up): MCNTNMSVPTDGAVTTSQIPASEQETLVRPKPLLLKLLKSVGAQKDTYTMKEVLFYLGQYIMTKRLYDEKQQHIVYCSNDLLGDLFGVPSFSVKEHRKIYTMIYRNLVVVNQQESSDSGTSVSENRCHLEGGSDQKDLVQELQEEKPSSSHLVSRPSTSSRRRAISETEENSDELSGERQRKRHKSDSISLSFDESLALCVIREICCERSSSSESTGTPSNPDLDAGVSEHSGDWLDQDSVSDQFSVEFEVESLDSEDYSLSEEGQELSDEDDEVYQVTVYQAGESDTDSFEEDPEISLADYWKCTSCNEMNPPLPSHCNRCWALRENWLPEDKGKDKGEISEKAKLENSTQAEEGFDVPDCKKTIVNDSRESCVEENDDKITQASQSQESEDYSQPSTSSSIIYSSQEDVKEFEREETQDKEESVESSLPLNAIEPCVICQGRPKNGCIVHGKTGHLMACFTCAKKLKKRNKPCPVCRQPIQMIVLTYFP
row,Structure (SMILES),inhibition
1,O=C(NC(=O)N1CCSCC1)c1c(Cl)cccc1Cl,-31.4% (inactive)
2,O=C(COc1ccc(Cl)cc1)Nc1ccc2oc(=O)ccc2c1,-1.06% (inactive)
3,CCN1C(=O)c2cccc3c(S(=O)(=O)Nc4ccccc4O)ccc1c23,62.5% (active)
4,CCCc1ccc(OCC(=O)NNC(=S)NC(=O)c2ccco2)cc1,50% (active)
5,COc1cccc(NC(=O)[C@H](Cc2c[nH]c3ccccc23)NC(=O)[C@@H]2Cc3ccccc3CN2)c1,94.4% (active)
6,O=C(O)CC12CC3CC(C1)CC(n1ncc(NCc4ccc(F)cc4)c(Cl)c1=O)(C3)C2,-8.77% (inactive)
7,COc1ccc(CNS(=O)(=O)c2ccc(-c3cnc(C4CC4)o3)cc2)cc1,15.3% (inactive)
8,CCOc1ccc(N/C=C/C(=O)c2cc(OC)c(OC)c(OC)c2)cc1,28.5% (inactive)
9,COc1ccccc1C1CC(=O)n2c(nc(-c3ccccc3)c2-c2ccccc2)S1 (stereo not given),-21.8% (inactive)
10,COc1ccc(CN(C)C(=O)CC(c2ccccc2)c2ccccc2)cc1,2.66% (inactive)
11,Cc1ccc(-n2ncc3c2CCCC3NC(=O)c2cnccn2)cc1C (stereo not given),9.66% (inactive)
12,COc1ccc(CNC(=O)C[C@H]2C[C@H](C(=O)N3CCOCC3)[C@@]3(CCC4CCCC4)c4[nH]c5ccc(Cl)cc5c4CCN3C2=O)cc1OC,92.6% (active)
13,Brc1ccc2ncnc(NCc3cccnc3)c2c1,73.1% (active)
14,CC(=O)Nc1ccccc1NC(=O)c1cc(C)cc(C)c1,-1.21% (inactive)
15,NC(=O)Nc1ccc(C(=O)OCC(=O)NC2CCCc3ccccc32)cc1 (stereo not given),-3.47% (inactive)
16,c1ccc(-c2nccc(-c3ccc(-n4cnc5ccccc54)cc3)n2)nc1,28.4% (inactive)
17,CN1CCN(CCCNC(=O)c2ccc(/C=C3\Oc4ccccc4N(Cc4ccc(Cl)cc4)C3=O)cc2)CC1,99.3% (active)
18,O=C1CC(N2CCN(C(c3ccccc3)c3ccccc3)CC2)C(=O)N1 (stereo not given),28.3% (inactive)
19,O=C(c1ccccc1)N1N=C(c2ccccc2O)CC1c1ccc(Br)cc1 (stereo not given),12% (inactive)
20,O=C(CN1CCCSc2ccccc21)N1CCN(S(=O)(=O)c2ccccc2)CC1,-4.66% (inactive)
21,CCOc1cc(-c2cc(-c3ccc(NC(C)=O)cc3)nc(N)c2C#N)ccc1O,62.3% (active)
22,O=C(CN1C(=O)c2cccnc2Oc2ccc(Cl)cc21)Nc1ccc(F)cc1,7.52% (inactive)
23,COc1ccc(Nc2ccc([N+](=O)[O-])cn2)cn1,8.39% (inactive)
24,CCOC(=O)C1CCN(C(=O)C2CCN(S(=O)(=O)CC)CC2)CC1,12.2% (inactive)
25,Cc1cccc(N2CCN(C(=O)c3cc4c(=O)[nH]c5ccccc5c4n3C)CC2)c1C,40.5% (inactive)
26,Cc1cc(C)n(-c2ccc(C(=O)O)cc2[N+](=O)[O-])n1,-9.75% (inactive)
27,COCC1CCCN(C(=O)c2ccc3oc(C(C)C)nc3c2)C1 (stereo not given),28.6% (inactive)
28,O=C1CSc2ccc(S(=O)(=O)NCc3ccccc3)cc2N1,-3.1% (inactive)

row,Structure (SMILES),inhibition
1,CSc1ncc(Sc2ccccc2)c(C(=O)O)n1,8.72% (inactive)
2,CCn1c(CSCc2c(Cl)cccc2Cl)n[nH]c1=S,7.91% (inactive)
3,Cc1nc2nc(C)c(CCC(=O)N3CCN(c4ccccc4)CC3)c(C)n2n1,7.55% (inactive)
4,COc1ccc(N(C(=O)c2snc(C(N)=O)c2N)C(C(=O)NC2CCCC2)c2ccc(C)o2)c(OC)c1 (stereo not given),8.7% (inactive)
5,Cc1ccc(-c2nc3ccccc3[nH]2)cc1NC(=O)c1sc2ccccc2c1Cl,99.3% (active)
6,Cc1cc(-c2csc(N)n2)c(C)n1-c1ccccc1,9.07% (inactive)
7,Cc1ccc(OCCOCCOc2ccc(Br)cc2/C=N\NC(=O)c2ccncc2)cc1,59.9% (active)
8,Cc1cc(=O)[nH]c2nnnn12,6.21% (inactive)
9,Cc1ccc(C(=O)O)cc1S(=O)(=O)NCC1CCCO1 (stereo not given),-63.3% (inactive)
10,C/C=C/C=C/C(=O)OCC(=O)Nc1ccc(Cl)cc1,23.8% (inactive)
11,CC12CCC(C(=O)N(NC(=O)c3ccccc3O)C1=O)C2(C)C (stereo not given),61.1% (active)
12,COc1cc(NS(=O)(=O)c2ccc(NC(=S)NC(=O)c3ccccc3)cc2)nc(OC)n1,13.4% (inactive)
13,O=C(Nc1cccc2c1CCCC2)c1ccc(F)cc1,11.9% (inactive)
14,Cc1ccc(S(=O)(=O)NCCC(=O)OCC(=O)N(C)c2ccccc2)cc1,-1.91% (inactive)
15,COc1ccc(NC(=O)CSCc2ccc([N+](=O)[O-])cc2)cc1OC,22.2% (inactive)
16,NS(=O)(=O)c1ccc(CNC(=O)c2cccc(S(=O)(=O)N3CCc4ccccc43)c2)cc1,27.6% (inactive)
17,CCOc1ccc(/C=N/NC(N)=S)cc1,10.2% (inactive)
18,CCOc1cc(NC(=S)NCCCN(C)C)c(OCC)cc1NC(=O)C1CC1,3.9% (inactive)
19,COC(=O)Cn1c(=NC(=O)c2cc(OC)c(OC)c(OC)c2)sc2cc(OC)ccc21,34.7% (inactive)
20,COc1ccccc1C(=O)N1C(CC(=O)Nc2ccccc2C)C(=O)NC2CCCCC21 (stereo not given),10.2% (inactive)
21,Cc1ccc(F)cc1S(=O)(=O)Nc1cccc(C(=O)N2CCCC(C(N)=O)C2)c1 (stereo not given),17.8% (inactive)
22,COC1=CCC2([N+](=O)[O-])CN(CC(=O)O)CC1([N+](=O)[O-])C2 (stereo not given),4.95% (inactive)
23,COc1ccc(-c2nnc(SC(=O)N3c4ccccc4Sc4ccccc43)o2)cc1,69.1% (active)
24,COc1ccc(NC(=O)CN(C)CC(=O)Nc2cccc(C(F)(F)F)c2)cc1,14.9% (inactive)
25,C=CCn1c(C)cc(C2=NNC(=NCC)SC2)c1C,97.3% (active)
26,O=C(OCC(=O)N1CCN(C(=O)c2ccco2)CC1)c1c(Cl)cccc1Cl,2.03% (inactive)
27,COc1ccc(-c2sc3ccc(OC)cc3c2C#Cc2ccccn2)cc1,40.5% (inactive)
